# Results from PubChem BioAssay (NCI).
# Several values for one entry are separate records, joined by “and”; a condition that tells them apart may be missing. Equal entries are not always repeated. This is part of a sample that, as a whole, favours compounds with a hit. Of some 83,000 tested, about 20% had one in any assay.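 Assay: single dose, 48 h. Readout: percent growth (0 = no net growth; negative = cell death). Active: <10.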 Values without a mark were called inactive. Activity calls are given as the source filed them.
# Tested on: MDA-MB-468 breast
# Assay: NCI-60 one-dose screen, 48 h (100 = growth as untreated, 0 = no growth, -100 = all killed)
# Details: 10 µM unless noted
row,SMILES,growth
1,CC/C=C\C/C=C\C[C@H](O)C/C=C1/C(=O)C=C[C@H]1C/C=C\CCC(=O)OC,28.3% [8.25 µM]
2,CCCCCCCCCCCCCCCCn1cc[n+](C)c1,-79% (active)
3,CN(C)c1ccc(Cc2ccc(N(C)C)cc2Cl)c(Cl)c1,88.7%
4,CCC(=O)OC1=CN2C(=NC(c3ccc(N)cc3)=CC2c2cc(OC)c(OC)c(OC)c2)S1 (stereo not given),25.5%
5,Cc1nc2ccccc2c(/C=C/c2ccccc2)c1C(=O)/C=C/c1ccccc1,35.6%
6,O=c1[nH]c(NCc2nnnn2-c2ccc(Br)cc2)nc2sc3c(c12)CCCC3,96.9%
7,COc1cc2nc(-c3cnc(N(C)C)nc3)nc(NC3CCN(Cc4ccccc4)CC3)c2cc1OC,-72.1% (active)
8,O=C(/C=C\c1cccc([N+](=O)[O-])c1)c1ccccc1,-13.8% (active)
9,COc1cccc2c1C(=O)c1c(O)c3c(c(O)c1C2=O)C[C@](O)(C(=O)CO)C[C@H]3O[C@@H]1C[C@@H](NC(=O)CCCCCN(C)C2(c3ccc(F)cc3)CC3CCC2C3)[C@H](O)[C@@H](C)O1 (stereo not given in full),4.63% (active)
10,O=C1/C(=C/c2ccc(-c3cccc(C(F)(F)F)c3)o2)SC(=S)N1CCc1ccc(O)cc1,95%
11,COc1ccc(-c2nn(-c3ccc(NC(=O)Nc4ccc(Cl)c(Cl)c4)cc3)cc2-c2ccncc2)cc1Cl,-33.2% (active)
12,Nc1ccc(-c2nc3ccc4[nH]ncc4c3c3c2CCCC3)cc1F,7.24% (active)
13,COc1ccc(Cl)c(Nc2nc3ccccc3nc2NS(=O)(=O)c2cccc(NC(=O)C(C)(C)N)c2)c1,21.5%
14,CCn1cc(C(=O)O)c(=O)c2cc(F)c(N3CCN(S(=O)(=O)c4cccc5ccccc45)CC3)cc21,4.79% (active)
15,CC(C)N=C(N/C(N)=N/c1nc2ccccc2s1)NC(C)C,66.4%
16,N#Cc1c2c([nH]c(=O)c1C(N)=O)CCCCC2,109%
17,C=CC(=O)Nc1cccc(-c2nc(SC)nc(Nc3cccc(OC)c3)c2C#N)c1,69.7%
18,CCOS(=O)(=O)c1c(C(C)C)cc(C(C)C)cc1C(C)C,102%
19,Oc1ccc(N=Nc2nccs2)c(O)c1,48.5%
20,O=C(CNc1c(Cl)cccc1Cl)Nc1ccc(-c2nc3ccccc3s2)cc1,-7.4% (active)

row,SMILES,growth
1,Nc1ncnc2c1c(C(F)(F)F)cn2[C@@H]1O[C@H](CO)[C@@H](O)[C@H]1O,-41.1% (active)
2,O=C(Nc1nc(-c2ccc(Br)cc2)cs1)c1cc(-c2ccc(Br)cc2)nc2ccc(Cl)cc12,102%
3,CCOP(=O)(OCC)OC[C@]12CCC(C)(C)C[C@H]1C1=CC[C@@H]3[C@@]4(C)C/C(=C\c5cccnc5)[C@H](OP(=O)(OCC)OCC)C(C)(C)[C@@H]4CC[C@@]3(C)[C@]1(C)CC2,-0.445% (active)
4,O=C(O)C(O)c1ccccc1 (stereo not given),100%
5,COc1ccc(-c2nc3cc(C(=O)NC4CCCCC4)ccc3n2C2CCCCC2)cc1,109%
6,COc1cc(/C=N\NC(=O)CN2CCN(c3cc4c(cc3F)c(=O)c(C(=O)N/N=C/c3cc(OC)c(OC)c(OC)c3)cn4C3CC3)CC2)cc(OC)c1OC,-31.1% (active)
7,O=C(/C=C/C(=O)c1ccccc1)c1ccccc1,107%
8,CCCCCCCCCCCCCCCCCN,101%
9,Cc1nc2sc(C(=O)Nc3cccc(Br)c3C)c(N)c2cc1C(O)c1ccccc1 (stereo not given),17.9%
10,NNc1ncccn1,102%
11,CCCCCCC/C=C/[C@H]1O[C@]2(O)C(=O)C=C3C[C@@H](O[C@@H]4O[C@H](CO)[C@@H](O)C(O)[C@@H]4O)C[C@@H]3[C@H]2C=C1C (stereo not given in full),-3.04% (active)
12,COc1ccc(-c2nc3ccc(-c4nnc(SCC(=O)Nc5ccc(C(=O)/C=C/c6ccccc6)cc5)o4)cc3[nH]2)cc1OC,104%
13,CCn1c(C)nc([N+](=O)[O-])c1Sc1nc(N)nc2nc[nH]c12,-11.2% (active)
14,O=C(OCc1ccc2c(Cl)cc(Cl)c(O)c2n1)N1CCN(C(=O)c2cc3cc(F)ccc3[nH]2)CC1,-5.15% (active)
15,CCOc1ccc(N2C(=O)CCSC2=S)cc1,97.1%
16,CCOC(=O)c1nn(C2CCCCO2)c2ccc(NC(=O)CN3CCOCC3)cc12 (stereo not given),107%
17,COc1ccc(C2C(C#N)=C(N)Oc3c2sc2c(F)cccc32)cc1 (stereo not given),40.6%
18,O=C(Nc1ccccc1)OCCc1ccccc1,99.2%
19,Cn1c(N)c(N=O)c(=O)n(C)c1=O,122% and 112%
20,Nc1nc(-c2ccnc(Cl)c2)nn1-c1nc2ccccc2s1,107%
